Bioassay records (PubChem)
A selection: hits, their analogues and other compounds. The true share with any hit is near 0.4%.
FMDV antiviral – FMDV antiviral activity by firefly signal. FMDV antiviral cell assay, firefly luciferase signal. Potency, µM (highest dose often 57.5 µM), inactives show top-dose activity change, negative = inhibition, most hits filed as inhibitors. 120,000 tested, 0.23% active. AID 1745856; further: nearly all actives have a fitted effect of over 60% in size
FMDV Renilla – shows antiviral activity in FMDV Renilla assay; FMDV replicon cells, Renilla luciferase signal; Potency, µM (highest dose often 57.5 µM), without a hit: at the highest dose activity change, negative = inhibition, most hits filed as inhibitors; 120,000 tested, 0.32% active; AID 1745857; further: nearly all actives have a fitted effect of over 55% in size
An asterisk follows results filed as active; ! = not active in a repeat; [ ] = another dose, or the depositor's remark. The call rests on the fitted dose curve. On the % scale 0 is the no-effect control and ±100 the full control effect; potency means the concentration at half of the fitted maximal effect.

Screening Cc1ccc2oc(C(=O)N3CCC(c4nc5ccccc5s4)CC3)c(C)c2c1 returned FMDV antiviral -6% and FMDV Renilla -16%.
`Cc1ccc(Cl)cc1-n1ncc2c(NC3CCCCCC3)ncnc21` gave FMDV antiviral inconclusive and FMDV Renilla 25µM*!.
For Cc1cc(N2CCOCC2)nc(N2CCN(C(=O)Nc3ccccc3)CC2)n1 the results were FMDV antiviral 0% and FMDV Renilla -4%.
Screening COCCn1c(SCc2nc(-c3cccc(C(F)(F)F)c3)no2)nc2ccsc2c1=O returned FMDV antiviral -16% and FMDV Renilla -15%.
For Cc1cc(C(=O)Cn2c(Cl)nc3c2c(=O)n(C)c(=O)n3C)c(C)n1Cc1ccc(F)cc1 the results were FMDV antiviral 0% and FMDV Renilla 12%.
`CCc1cc(=O)oc2c(C)c(OCc3ccc(OC)cc3)ccc12` gave FMDV antiviral 45% and FMDV Renilla -3%.
Screening Nc1nccnc1C(=O)NCc1ccc(CN2CCCCC2)cc1 returned FMDV antiviral 0% and FMDV Renilla 0%.
`C[C@H]1O[C@@H](O[C@H]2[C@@H](O)C[C@H](O[C@H]3[C@@H](O)C[C@H](O[C@H]4CC[C@@]5(C)[C@H](CC[C@@H]6[C@@H]5CC[C@]5(C)[C@@H](C7=CC(=O)OC7)CC[C@]65O)C4)O[C@@H]3C)O[C@@H]2C)C[C@H](O)[C@@H]1O` gave FMDV antiviral inconclusive and FMDV Renilla -74%.
For CCCc1nc(Cn2cnc3c2c(=O)n(C)c(=O)n3C)cs1 the results were FMDV antiviral 10µM* and FMDV Renilla 10µM*.
`O=C(Cc1ccccc1F)N(Cc1ccco1)C1CC1` gave FMDV antiviral 5% and FMDV Renilla 23%.
`CCN1CCc2c(sc(NC(=O)Nc3cccc(C)c3)c2C(N)=O)C1` gave FMDV antiviral 71% and FMDV Renilla 0%.
For CCCOc1ccc(C(=O)Nc2ccc(-c3cc4ccccc4oc3=O)c(C)c2)cc1 the results were FMDV antiviral 7.9µM* and FMDV Renilla 4.5µM*.
For COc1cccc2sc(N3CCN(C(=O)CCS(=O)(=O)c4ccc(F)cc4)CC3)nc12 the results were FMDV antiviral 35µM* and FMDV Renilla inconclusive.
`O=C1OC2OCCCC2C1Nc1ccc(I)cc1` (stereo unspecified) gave FMDV antiviral 3% and FMDV Renilla 1%.
For COc1ccc(NC(=O)CSC2=C(C#N)C(c3ccc(Cl)cc3)C(C(C)=O)=C(C)N2)cc1 (stereo unspecified) the results were FMDV antiviral 28% and FMDV Renilla 48%.
Screening CCOc1ccc2nc(N(Cc3cccnc3)C(=O)c3cccs3)sc2c1 returned FMDV antiviral 55% and FMDV Renilla 4%.
Screening COc1cc(C(=O)Nc2ccccc2-c2nc(-c3ccc(C)cc3)no2)cc(OC)c1OC returned FMDV antiviral -15% and FMDV Renilla 35µM*.
Screening COc1ccc(-n2ccnc(NCCc3ccccc3)c2=O)cc1OC returned FMDV antiviral -2% and FMDV Renilla 5%.
C=C(Cl)CN1CCC(C(=O)NCCc2ccccc2F)CC1 was read as FMDV antiviral 142% and FMDV Renilla 12%.
Screening Cc1c2cnn(-c3ccccc3)c(=O)c2c(C)n1CC(=O)N1CCN(c2cccc(Cl)c2)CC1 returned FMDV antiviral -8% and FMDV Renilla -3%.
For CC(=O)c1ccc(S(=O)(=O)N2CCn3cccc3C2c2ccc(F)c(F)c2)cc1 (stereo unspecified) the results were FMDV antiviral -9% and FMDV Renilla 23%.
Screening N#Cc1ccc(CN2CCN(C(=O)C3CC=CCC3)CC2)cc1 (stereo unspecified) returned FMDV antiviral 6% and FMDV Renilla 0%.
`Nn1c(SCc2ncc(-c3ccccc3)o2)nnc1-c1ccccc1F` gave FMDV antiviral 44% and FMDV Renilla 11%.
`COc1ccc(Nc2cc(C)nc(Nc3ccc(NC(=O)CC(C)C)cc3)n2)cc1` gave FMDV antiviral inconclusive and FMDV Renilla 28µM*.
Cn1nc(CC(=O)Nc2ccc(Cl)cc2Cl)c2ccccc2c1=O was read as FMDV antiviral inconclusive and FMDV Renilla 3.2µM*.
